Data: the supplement of paper PMC10849652
The full data set covers some 7,900 targets. This sample favours those with a hit. About 0.6% of all pairs of compound and target were hits. A number with no mark means an inactive call.

How the values were obtained:
Assay in all cases: log2 fold change, soluble protein after heating vs DMSO (PISA); higher = thermal stabilisation; K562 cells, 10 uM, 30 min; active = over 0.2 and 3.5 SD of the protein, either way, in both replicates (recomputed)
[1] = compound: CS(=O)(=O)c1ccc(-c2cnc(N)c(C(=O)Nc3ccccc3)n2)cc1
Summary of the method: (§1)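 Thermal stability values are relative to control samples and come from duplicates. They are expressed as log2 fold changes. For measurement, K562 cells (2×10^6 cells/mL) received 10 μM compound for 30 min, and aliquots were heated for 3 min over 48°C-58°C, pooled, and extracted at 4°C in PBS with 0.5% NP-40. Soluble protein, the supernatant after 21,000xg for 90 min, was quantified by TMTpro 16plex LC-MS/MS with equalised channel sums.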

tipifarnib = compound: Cn1cncc1[C@@](N)(c1ccc(Cl)cc1)c1ccc2c(c1)c(-c1cccc(Cl)c1)cc(=O)n2C [tipifarnib]
Summary of the method: as §1

crizotinib = compound: C[C@@H](Oc1cc(-c2cnn(C3CCNCC3)c2)cnc1N)c1c(Cl)ccc(F)c1Cl [crizotinib]
Summary of the method: as §1

[2] = compound: C[C@@H]1COCCN1C2=NC(=NC(=C2)C3(CC3)S(=O)(=O)C)C4=C5C=CNC5=CC=C4
Summary of the method: as §1

gandotinib = compound: Cc1cc(Nc2cc(CN3CCOCC3)c3nc(C)c(Cc4ccc(Cl)cc4F)n3n2)n[nH]1 [gandotinib]
Summary of the method: as §1

doramapimod = compound: Cc1ccc(-n2nc(C(C)(C)C)cc2NC(=O)Nc2ccc(OCCN3CCOCC3)c3ccccc23)cc1 [doramapimod]
Summary of the method: as §1

ispinesib = compound: Cc1ccc(C(=O)N(CCCN)[C@@H](c2nc3cc(Cl)ccc3c(=O)n2Cc2ccccc2)C(C)C)cc1 [ispinesib]
Summary of the method: as §1

bafetinib = compound: Cc1ccc(NC(=O)c2ccc(CN3CC[C@H](N(C)C)C3)c(C(F)(F)F)c2)cc1Nc1nccc(-c2cncnc2)n1 [bafetinib]
Summary of the method: as §1

[3] = compound: Cc1cccc(CC(=O)N2CCc3c2ccc(-c2cn(C)c4ncnc(N)c24)c3F)n1
Summary of the method: as §1

nilotinib = compound: Cc1cn(-c2cc(NC(=O)c3ccc(C)c(Nc4nccc(-c5cccnc5)n4)c3)cc(C(F)(F)F)c2)cn1 [nilotinib]
Summary of the method: as §1

[4] = compound: Cc1nc(Nc2n[nH]c3c2CN(C(=O)N[C@H](CN(C)C)c2ccccc2)C3(C)C)c2sccc2n1
Summary of the method: as §1

[5] = compound: Cc1ncc(-c2ccnc(Nc3ccc(S(C)(=O)=O)cc3)n2)n1C(C)C
Summary of the method: as §1

[6] = compound: Cn1cc(-c2ccc3nnc(C(F)(F)c4ccc5ncccc5c4)n3n2)cn1
Summary of the method: as §1

[7] = compound: C[C@H](C1=CC=C(C=C1)C(=O)NC2=C3C=CNC3=NC=C2)N
Summary of the method: as §1

duvelisib = compound: C[C@H](Nc1ncnc2nc[nH]c12)c1cc2cccc(Cl)c2c(=O)n1-c1ccccc1 [duvelisib]
Summary of the method: as §1

tozasertib = compound: Cc1cc(Nc2cc(N3CCN(C)CC3)nc(Sc3ccc(NC(=O)C4CC4)cc3)n2)n[nH]1 [tozasertib]
Summary of the method: as §1

[8] = compound: Cc1cc(SCc2sc(-c3ccc(C(F)(F)F)cc3)nc2C)ccc1OCC(=O)O
Summary of the method: as §1

dasatinib = compound: Cc1nc(Nc2ncc(C(=O)Nc3c(C)cccc3Cl)s2)cc(N2CCN(CCO)CC2)n1 [dasatinib]
Summary of the method: as §1

[9] = compound: Cn1cc(-c2ccc3c(c2)CCN3C(=O)Cc2cccc(C(F)(F)F)c2)c2c(N)ncnc21
Summary of the method: as §1

mubritinib = compound: FC(F)(F)c1ccc(/C=C/c2nc(COc3ccc(CCCCn4ccnn4)cc3)co2)cc1 [mubritinib]
Summary of the method: as §1

UniProt Q92686, sequence (Q92686 whole entry, looked up): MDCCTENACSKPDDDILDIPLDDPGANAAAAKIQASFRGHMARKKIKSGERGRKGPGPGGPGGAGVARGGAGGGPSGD
UniProt Q9H6N6, sequence (Q9H6N6 whole entry, looked up): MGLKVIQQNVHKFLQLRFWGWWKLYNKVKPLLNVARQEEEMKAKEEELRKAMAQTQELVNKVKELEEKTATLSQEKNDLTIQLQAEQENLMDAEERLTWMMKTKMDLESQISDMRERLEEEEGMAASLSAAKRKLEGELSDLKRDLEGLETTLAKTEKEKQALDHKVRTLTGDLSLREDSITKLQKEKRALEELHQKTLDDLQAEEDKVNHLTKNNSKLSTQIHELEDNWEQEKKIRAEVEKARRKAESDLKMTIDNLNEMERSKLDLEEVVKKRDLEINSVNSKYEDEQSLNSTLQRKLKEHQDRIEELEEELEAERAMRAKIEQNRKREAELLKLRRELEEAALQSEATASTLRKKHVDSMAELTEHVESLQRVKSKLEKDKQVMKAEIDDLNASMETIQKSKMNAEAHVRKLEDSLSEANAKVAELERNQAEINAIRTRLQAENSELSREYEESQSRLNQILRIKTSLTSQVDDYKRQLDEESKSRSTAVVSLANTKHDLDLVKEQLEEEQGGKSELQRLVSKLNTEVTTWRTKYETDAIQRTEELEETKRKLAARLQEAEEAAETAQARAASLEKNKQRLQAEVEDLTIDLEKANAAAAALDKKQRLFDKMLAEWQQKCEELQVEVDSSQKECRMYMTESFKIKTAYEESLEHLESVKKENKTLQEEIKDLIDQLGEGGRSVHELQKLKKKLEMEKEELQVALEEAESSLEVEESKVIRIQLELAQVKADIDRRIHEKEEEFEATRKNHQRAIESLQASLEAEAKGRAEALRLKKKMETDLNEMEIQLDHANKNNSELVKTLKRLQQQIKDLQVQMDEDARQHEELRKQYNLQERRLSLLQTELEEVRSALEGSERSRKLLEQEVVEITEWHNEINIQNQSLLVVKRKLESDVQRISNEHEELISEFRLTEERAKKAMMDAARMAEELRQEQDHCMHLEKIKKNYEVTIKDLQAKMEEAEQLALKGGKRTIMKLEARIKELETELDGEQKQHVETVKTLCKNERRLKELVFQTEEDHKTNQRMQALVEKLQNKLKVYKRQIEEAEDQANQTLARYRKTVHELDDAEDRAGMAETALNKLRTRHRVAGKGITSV
UniProt Q9H3L0, sequence (Q9H3L0 whole entry, looked up): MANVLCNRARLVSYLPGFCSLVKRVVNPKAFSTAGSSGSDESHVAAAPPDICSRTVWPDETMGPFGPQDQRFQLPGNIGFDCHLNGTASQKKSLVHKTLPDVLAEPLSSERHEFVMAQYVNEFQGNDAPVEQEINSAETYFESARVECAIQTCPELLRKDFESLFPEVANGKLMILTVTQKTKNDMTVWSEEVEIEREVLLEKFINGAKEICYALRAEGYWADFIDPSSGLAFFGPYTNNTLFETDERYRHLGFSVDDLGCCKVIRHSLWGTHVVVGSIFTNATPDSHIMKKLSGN
UniProt Q9H1P3, sequence (Q9H1P3 whole entry, looked up): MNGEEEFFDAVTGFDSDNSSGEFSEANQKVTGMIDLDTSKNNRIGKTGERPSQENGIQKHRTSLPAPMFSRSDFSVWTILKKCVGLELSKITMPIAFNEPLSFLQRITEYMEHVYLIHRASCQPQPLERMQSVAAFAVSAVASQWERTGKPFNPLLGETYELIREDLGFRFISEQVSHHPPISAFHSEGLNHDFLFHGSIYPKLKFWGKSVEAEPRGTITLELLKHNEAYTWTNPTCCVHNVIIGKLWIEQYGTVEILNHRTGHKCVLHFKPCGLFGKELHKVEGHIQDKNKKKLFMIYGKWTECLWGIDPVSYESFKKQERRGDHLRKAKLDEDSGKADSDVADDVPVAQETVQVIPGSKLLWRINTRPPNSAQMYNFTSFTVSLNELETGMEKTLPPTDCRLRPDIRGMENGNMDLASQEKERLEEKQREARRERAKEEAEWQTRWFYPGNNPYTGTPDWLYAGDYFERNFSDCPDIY
UniProt Q8N573, sequence (Q8N573 whole entry, looked up): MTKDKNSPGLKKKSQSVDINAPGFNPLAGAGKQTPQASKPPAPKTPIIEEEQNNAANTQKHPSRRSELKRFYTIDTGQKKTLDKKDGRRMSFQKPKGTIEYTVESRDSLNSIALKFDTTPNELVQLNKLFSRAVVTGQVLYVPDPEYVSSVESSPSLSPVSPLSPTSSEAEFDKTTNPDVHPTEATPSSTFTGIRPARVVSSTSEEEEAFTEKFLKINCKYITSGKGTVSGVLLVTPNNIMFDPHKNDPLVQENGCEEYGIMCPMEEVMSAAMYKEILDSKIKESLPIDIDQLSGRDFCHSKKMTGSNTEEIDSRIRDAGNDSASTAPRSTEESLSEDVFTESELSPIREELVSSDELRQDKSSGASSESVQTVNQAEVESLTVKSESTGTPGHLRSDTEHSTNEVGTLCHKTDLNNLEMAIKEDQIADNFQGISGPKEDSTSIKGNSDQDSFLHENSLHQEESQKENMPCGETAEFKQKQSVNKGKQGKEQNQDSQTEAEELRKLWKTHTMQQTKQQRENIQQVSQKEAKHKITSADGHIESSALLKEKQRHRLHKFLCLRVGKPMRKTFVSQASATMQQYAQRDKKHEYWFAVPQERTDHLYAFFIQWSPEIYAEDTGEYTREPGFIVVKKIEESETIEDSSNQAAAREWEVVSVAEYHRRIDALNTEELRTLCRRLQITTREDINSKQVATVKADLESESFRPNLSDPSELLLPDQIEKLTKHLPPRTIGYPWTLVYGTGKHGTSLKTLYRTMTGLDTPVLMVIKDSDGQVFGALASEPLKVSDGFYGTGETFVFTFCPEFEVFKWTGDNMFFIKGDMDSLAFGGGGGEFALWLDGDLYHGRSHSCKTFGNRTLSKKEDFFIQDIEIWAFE
UniProt P84157, sequence (P84157 whole entry, looked up): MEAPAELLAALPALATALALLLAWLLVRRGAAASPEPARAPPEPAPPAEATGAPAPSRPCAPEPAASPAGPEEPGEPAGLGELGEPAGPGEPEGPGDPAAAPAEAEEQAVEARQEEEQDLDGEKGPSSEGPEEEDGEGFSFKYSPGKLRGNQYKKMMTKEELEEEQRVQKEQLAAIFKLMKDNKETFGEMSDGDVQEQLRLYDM
UniProt Q8WZ82, sequence (Q8WZ82 whole entry, looked up): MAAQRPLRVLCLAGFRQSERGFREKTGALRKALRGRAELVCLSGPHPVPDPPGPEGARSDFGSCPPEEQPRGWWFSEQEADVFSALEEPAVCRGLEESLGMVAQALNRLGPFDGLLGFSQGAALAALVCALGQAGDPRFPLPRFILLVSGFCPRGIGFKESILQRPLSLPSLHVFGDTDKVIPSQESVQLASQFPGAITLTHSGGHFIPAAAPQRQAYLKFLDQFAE
UniProt Q86UD1, sequence (Q86UD1 whole entry, looked up): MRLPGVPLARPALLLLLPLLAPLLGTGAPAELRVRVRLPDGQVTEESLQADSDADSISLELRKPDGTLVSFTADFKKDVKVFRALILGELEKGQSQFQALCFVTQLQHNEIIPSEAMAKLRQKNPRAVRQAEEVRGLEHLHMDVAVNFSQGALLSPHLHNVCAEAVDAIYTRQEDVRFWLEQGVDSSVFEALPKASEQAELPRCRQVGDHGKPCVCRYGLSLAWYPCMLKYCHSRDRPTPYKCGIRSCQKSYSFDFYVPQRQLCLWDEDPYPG
UniProt Q69YL0, sequence (Q69YL0 whole entry, looked up): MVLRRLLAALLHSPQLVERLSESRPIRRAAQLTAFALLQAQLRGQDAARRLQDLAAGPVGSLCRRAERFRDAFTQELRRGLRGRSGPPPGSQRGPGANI
UniProt Q9HCD5, sequence (Q9HCD5 whole entry, looked up): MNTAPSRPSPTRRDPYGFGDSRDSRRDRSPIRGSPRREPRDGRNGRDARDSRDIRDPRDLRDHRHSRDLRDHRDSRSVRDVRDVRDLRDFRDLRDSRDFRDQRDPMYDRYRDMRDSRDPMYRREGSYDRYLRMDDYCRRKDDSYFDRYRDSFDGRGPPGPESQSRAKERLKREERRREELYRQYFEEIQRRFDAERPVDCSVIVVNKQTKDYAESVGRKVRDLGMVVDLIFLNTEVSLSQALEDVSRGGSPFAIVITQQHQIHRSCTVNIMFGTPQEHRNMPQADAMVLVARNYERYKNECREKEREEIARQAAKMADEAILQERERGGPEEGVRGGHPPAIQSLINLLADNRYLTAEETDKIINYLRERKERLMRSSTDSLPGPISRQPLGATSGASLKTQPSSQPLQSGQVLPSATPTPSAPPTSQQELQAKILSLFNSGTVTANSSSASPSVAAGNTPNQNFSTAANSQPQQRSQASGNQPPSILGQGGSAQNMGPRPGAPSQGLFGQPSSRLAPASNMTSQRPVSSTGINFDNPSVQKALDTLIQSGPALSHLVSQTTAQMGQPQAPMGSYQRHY
UniProt Q8N5F7, sequence (Q8N5F7 whole entry, looked up): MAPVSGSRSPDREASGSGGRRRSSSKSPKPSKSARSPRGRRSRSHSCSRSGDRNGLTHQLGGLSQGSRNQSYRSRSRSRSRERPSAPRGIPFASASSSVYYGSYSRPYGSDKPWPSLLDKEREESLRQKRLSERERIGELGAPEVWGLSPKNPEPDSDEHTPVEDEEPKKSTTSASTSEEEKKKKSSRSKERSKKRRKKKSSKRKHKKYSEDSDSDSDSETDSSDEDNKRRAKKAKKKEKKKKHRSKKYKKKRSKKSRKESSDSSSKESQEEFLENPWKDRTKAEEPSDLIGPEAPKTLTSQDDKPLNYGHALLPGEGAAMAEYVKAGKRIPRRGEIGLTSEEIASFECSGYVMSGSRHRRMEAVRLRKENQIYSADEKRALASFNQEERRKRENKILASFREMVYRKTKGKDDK
UniProt Q70IA6, sequence (Q70IA6 whole entry, looked up): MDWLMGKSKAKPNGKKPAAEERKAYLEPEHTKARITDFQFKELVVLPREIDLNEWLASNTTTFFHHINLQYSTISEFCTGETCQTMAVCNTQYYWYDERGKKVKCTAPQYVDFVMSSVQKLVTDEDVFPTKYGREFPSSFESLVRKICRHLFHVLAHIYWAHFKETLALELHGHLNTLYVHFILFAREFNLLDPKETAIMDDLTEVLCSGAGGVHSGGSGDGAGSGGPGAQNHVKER

Target	log2 fold change [1]	log2 fold change (tipifarnib)	log2 fold change (crizotinib)	log2 fold change [2]	log2 fold change (gandotinib)	log2 fold change (doramapimod)	log2 fold change (ispinesib)	log2 fold change (bafetinib)	log2 fold change [3]	log2 fold change (nilotinib)	log2 fold change [4]	log2 fold change [5]	log2 fold change [6]	log2 fold change [7]	log2 fold change (duvelisib)	log2 fold change (tozasertib)	log2 fold change [8]	log2 fold change (dasatinib)	log2 fold change [9]	log2 fold change (mubritinib)
NEU3 isoform 2 (UniProt Q9UQ49)	0.062	0.044																		
NRGN (UniProt Q92686)		-0.055	0.241	0.043	0.891 (active)	-0.282	0	-0.199	-0.581	0.004	-0.199	-0.088	0.074							
NA, A0A1W2PSA9					0.403		-0.059		0.022				-0.118	0.041	0.311	-0.062	-0.371	0.289	0.218	
OSBPL2 (UniProt Q9H1P3)		-0.009												0.124					0.37	0.465
MYSM1 (UniProt Q5VVJ2)	0.067		-0.091			-0.045	0.128	-0.138					0.18							
MLH1 (UniProt P40692)		0.047		0.042	-0.068			-0.063	0.035					-0.127	0	-0.124	0.094	-0.212	0.005	-0.073
NOLC1 isoform 3 (UniProt Q14978)														-0.305					-0.015	
NOS1AP (UniProt O75052)		-0.037		0.101			-0.279	-0.052					-0.179	0.237		-0.164			0.067	0.165
OVCA2 (UniProt Q8WZ82)		-0.059	0.064		-0.232	-0.186	0.026	0.171	0.039	0.026	-0.326	-0.163	-0.003							-0.231
MXRA7 isoform 3 (UniProt P84157)		0.011					-0.092						-0.078							
NASP isoform 2 (UniProt P49321)																				-0.347
NKAP (UniProt Q8N5F7)		-0.138	-0.113	-0.118	0.041	0.042	0.001	-0.016	-0.081	0.059	-0.792 (active)	0.015	-0.253	0.013	0.016	0.039	-0.034	0.086	-0.033	-0.169
MTHFD1, A0A384N5Y3	0.109	-0.146		0.117	-0.036		-0.082	0.099	-0.055	0.239	-0.099	-0.031	-0.008	-0.008	0.108	-0.11	0.081	-0.153	0.087	0.107
NCOA5 (UniProt Q9HCD5)	-0.005	0.164	-0.131		0.05	0.168	0.02		-0.04	-0.428	-0.92 (active)	0.218	-0.203		-0.155		0.052	-0.043		
OXR1 isoform 2 (UniProt Q8N573)		-0.019	-0.027	0.187	-0.225	0.022	-0.134		-0.009	-0.028	-0.002	-0.094	0.099	-0.105	0.024	0.005	0.043	0	0.15	
NCBP2AS2 (UniProt Q69YL0)	-0.092	-0.001			-0.064		-0.48 (active)	-0.504 (active)	-0.018	0	0.045	0.031	0.021	-0.027	0.037	-0.034	0.044	-0.021	0.002	0.006
MYH16 (UniProt Q9H6N6)	-0.33	-0.248	-0.097		-0.279	0.399		0.482	0.303	0.061	0.062	0.088		-0.012		-0.027			0.068	-0.025
MMADHC (UniProt Q9H3L0)		0.024	0.065		-0.087	0.099	-0.038	0.038	0.054	-0.068	-0.173	0.023	-0.063	0.093	0.007	-0.001	0.084	-0.155	-0.138	-0.005
NELFCD (UniProt Q8IXH7)		0.035	0.349	0.145	-0.327	0.025		0.116	-0.111	-0.233	-0.003	0.064		0.006	0.13		0.249	-0.158	0.061	
NUDT1 (UniProt P36639)	0.185	-0.069		0.08	-0.167	-0.113	0.012	0.129	0.052	-0.087	0.271	0.301	0.06	0.107	0.61	-0.057	0.017	-0.127	0.194	0.137
MOB2 isoform 3 (UniProt Q70IA6)		0.013		-0.166	-0.093		-0.025	0.005	-0.039	-0.133	-1.47 (active)	0.03	0.056	0.044		-0.1			-0.069	-0.108
MYO19 (UniProt Q96H55)		0.048	0.047	-0.215	-0.081	0.066	-0.065	0.007	-0.068	-0.022	-0.045	0.038	-0.069	0.491	-0.07		0.158	-0.111	-0.099	
NUDT6 (UniProt P53370)		-0.022	0.069	0.122		-0.127	-0.097			-0.1	0.083	0.08	0.05	0.6	0.019	-0.036	-0.094	-0.005	0.426	-0.049
MOB3B (UniProt Q86TA1)		0.01	-0.078		0.039	0		-0.023	0.034	-0.168	-0.397	0.032		0.098		-0.025			0.222	0.109
OAF (UniProt Q86UD1)	-0.112						0.014						0.199							-0.104
NAP1L1 (UniProt B7Z9C2)			-0.015		0.041	0.155		-0.11	-0.249	-0.011	-0.002	-0.043			0.327		0.433	-0.347		0.049
NDUFA7 (UniProt M0R0N0)	0.095							-0.052												
